Among the data in PubChem BioAssay (NCI) are growth inhibition values, retold here.

Compounds without any hit were thinned out: in the full panel of roughly 79,000, 15% have a hit. A number with no mark means an inactive call. The source made the active and inactive calls. No stated cut-off is given here; in the data, active means growth inhibition above about 70%; inactive means the rest.

Experiment [1] in a line: NCI Yeast Anticancer Drug Screen. Data for the rad50 strain (AID 155).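 Further: 0% = growth of vehicle-only cultures of the same strain.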 To be noted: S. cerevisiae rad50 strain growth inhibition, active compounds read high. Summed up: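 Relative growth inhibition (compound vs vehicle) was measured in yeast with a defined repair-gene alteration.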
Experiment [2] in a line: NCI Yeast Anticancer Drug Screen. Data for the mec2-1 strain (AID 157). To be noted: S. cerevisiae mec2-1 strain, active compounds read high. Summed up:
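Growth inhibition is read against vehicle-treated controls after compound exposure of the mec2-1 yeast strain, which is defective in DNA damage repair or cell cycle control.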

A short description of experiment [3]: NCI Yeast Anticancer Drug Screen. Data for the sgs1 mgt1 strain (AID 161).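 Further: 0% = growth of cultures given vehicle only.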 To be noted: S. cerevisiae sgs1 mgt1 strain, active compounds read high. The procedure, abridged:
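This yeast growth screen uses a strain with defined DNA-repair lesions; compound-treated growth is compared with vehicle-treated growth.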

The nature of experiment [4]: NCI Yeast Anticancer Drug Screen. Data for the cln2 rad14 strain (AID 165).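 Further: 0% = growth equal to vehicle treated cultures.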 To be noted: S. cerevisiae cln2 rad14 strain, active compounds read high. The procedure, abridged: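 Growth inhibition, relative to vehicle-treated controls, is the read-out. The test organism is a yeast strain with defined genetic alterations, cln2 rad14.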
A short description of experiment [5]: NCI Yeast Anticancer Drug Screen. Data for the bub3 strain (AID 167). To be noted: S. cerevisiae bub3 mutant strain, active compounds read high. Summed up:
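Screening used yeast with an engineered genetic alteration affecting cell cycle control. Compound-exposed cultures were compared with vehicle cultures, and reduced growth was taken as inhibition.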

Experiment [6] in a line: NCI Yeast Anticancer Drug Screen. Data for the mlh1 rad18 strain (AID 175). To be noted: S. cerevisiae mlh1 rad18 strain growth inhibition, active compounds read high. Summed up: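 Cells of a genetically altered yeast strain, deficient in DNA damage repair, were treated with compound. Their growth was then compared with that of vehicle-treated cultures to give inhibition.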
The mark [7] stands for this setting: at 5.0 µM (retest, dose inferred, filed as 0.5).
Setting [8] is: at 50.0 µM (retest, dose inferred, filed as 5.0).

With `CCC[CH2][Sn]1([CH2]CCC)[O]C(=O)c2cccc(OC)c2[O]1`, the growth inhibition in experiment [1] (setting [7]) was 93% (active); in experiment [1] (setting [8]), 99% (active); in experiment [1] (at 50.0 µM), 97.8% (active); in experiment [2] (setting [7]), 95% (active); in experiment [2] (setting [8]) it was 99% (active); in experiment [2] (at 50.0 µM), 98% (active). Moreover, the growth inhibition was 93% (active) in experiment [3] (setting [7]); 98% (active) in experiment [3] (setting [8]); 99.2% (active) in experiment [3] (at 50.0 µM); 93% (active) in experiment [4] (setting [7]); 98% (active) in experiment [4] (setting [8]); 98.4% (active) in experiment [4] (at 50.0 µM). Further, the growth inhibition in experiment [5] (setting [7]) was 94% (active); in experiment [5] (setting [8]), 97% (active); in experiment [5] (at 50.0 µM), 98.4% (active); in experiment [6] (setting [7]), 88% (active); in experiment [6] (setting [8]) it was 98% (active); in experiment [6] (at 50.0 µM) it was 98.9% (active).
Regarding `N#C[S-].[La+3].c1ccc(-c2ccccn2)nc1.c1ccc(-c2ccccn2)nc1.c1ccc(-c2ccccn2)nc1`, the growth inhibition in experiment [1] (setting [7]) is 61%; in experiment [1] (setting [8]), 98% (active); in experiment [1] (at 50.0 µM) it was 91.5% (active); in experiment [2] (setting [7]), 41%; in experiment [2] (setting [8]), 99% (active); in experiment [2] (at 50.0 µM), 93.8% (active). Besides, the growth inhibition was 46% in experiment [3] (setting [7]); 99% (active) in experiment [3] (setting [8]); 93% (active) in experiment [3] (at 50.0 µM); 33% in experiment [4] (setting [7]); 90% (active) in experiment [4] (setting [8]); 91.9% (active) in experiment [4] (at 50.0 µM). Besides, the growth inhibition in experiment [5] (setting [7]) is 60%; in experiment [5] (setting [8]) it was 99% (active); in experiment [5] (at 50.0 µM), 92% (active); in experiment [6] (setting [7]), 56%; in experiment [6] (setting [8]) it was 99% (active); in experiment [6] (at 50.0 µM), 91.3% (active).
Turning to `O=c1cccc(C2CC(CO)C3CCCCN3C2)[nH]1` (stereo unspecified), the growth inhibition in experiment [1] (setting [7]) is 1%; in experiment [1] (setting [8]), -1%; in experiment [1] (at 50.0 µM), 69.3%; in experiment [2] (setting [7]), 1%; in experiment [2] (setting [8]) it was -2%; in experiment [2] (at 50.0 µM), 91.8% (active). Besides, the growth inhibition in experiment [3] (setting [7]) is 2%; in experiment [3] (setting [8]) it was 1%; in experiment [3] (at 50.0 µM) it was 57.5%; in experiment [4] (setting [7]) it was -8%; in experiment [4] (setting [8]) it was -12%; in experiment [4] (at 50.0 µM), 37.3%. For the same compound, the growth inhibition in experiment [5] (setting [7]) is 3%; in experiment [5] (setting [8]), 2%; in experiment [5] (at 50.0 µM) it was 53.2%; in experiment [6] (setting [7]) it was -2%; in experiment [6] (setting [8]) it was -3%; in experiment [6] (at 50.0 µM) it was -50.8%.
`C/C(=C\c1ccccc1)[N+](=O)[O-]`: the growth inhibition in experiment [1] (setting [7]) was 96% (active); in experiment [1] (setting [8]) it was 99% (active); in experiment [1] (at 50.0 µM), 98.7% (active); in experiment [2] (setting [7]), 26%; in experiment [2] (setting [8]), 100% (active); in experiment [2] (at 50.0 µM), 93.2% (active). The growth inhibition in experiment [3] (setting [7]) is 26%; in experiment [3] (setting [8]) it was 98% (active); in experiment [3] (at 50.0 µM) it was 92.4% (active); in experiment [4] (setting [7]), 11%; in experiment [4] (setting [8]) it was 97% (active); in experiment [4] (at 50.0 µM), 46.9%. Also, the growth inhibition was 12% in experiment [5] (setting [7]); 99% (active) in experiment [5] (setting [8]); 94.2% (active) in experiment [5] (at 50.0 µM); 35% in experiment [6] (setting [7]); 99% (active) in experiment [6] (setting [8]); 99.3% (active) in experiment [6] (at 50.0 µM).
Turning to `CC1=C[C@H]2O[C@H]3C[C@H]4OC(=O)/C=C\C=C\C(=O)OCC[C@@H](C)C(O)C(=O)OC[C@@]2(CC1)[C@@]4(C)[C@]31CO1` (stereo partly specified), the growth inhibition is 99% (active) in experiment [1] (setting [7]); 98% (active) in experiment [1] (setting [8]); 93.5% (active) in experiment [1] (at 50.0 µM); 99% (active) in experiment [2] (setting [7]); 99% (active) in experiment [2] (setting [8]); 95% (active) in experiment [2] (at 50.0 µM). Further, the growth inhibition in experiment [3] (setting [7]) was 100% (active); in experiment [3] (setting [8]) it was 99% (active); in experiment [3] (at 50.0 µM), 95% (active); in experiment [4] (setting [7]) it was 99% (active); in experiment [4] (setting [8]), 98% (active); in experiment [4] (at 50.0 µM), 93.2% (active). The growth inhibition in experiment [5] (setting [7]) is 99% (active); in experiment [5] (setting [8]) it was 99% (active); in experiment [5] (at 50.0 µM) it was 94.3% (active); in experiment [6] (setting [7]), 99% (active); in experiment [6] (setting [8]) it was 98% (active); in experiment [6] (at 50.0 µM) it was 93.5% (active).
As to `O=C(CBr)NC1CCCCC1`, the growth inhibition in experiment [1] (setting [7]) is 1%; in experiment [1] (setting [8]) it was 93% (active); in experiment [1] (at 50.0 µM) it was 81% (active); in experiment [2] (setting [7]) it was 4%; in experiment [2] (setting [8]) it was 94% (active); in experiment [2] (at 50.0 µM), 90.6% (active). Besides, the growth inhibition is 4% in experiment [3] (setting [7]); 93% (active) in experiment [3] (setting [8]); 82.8% (active) in experiment [3] (at 50.0 µM); 2% in experiment [4] (setting [7]); 91% (active) in experiment [4] (setting [8]); 60% in experiment [4] (at 50.0 µM). Besides, the growth inhibition in experiment [5] (setting [7]) is 6%; in experiment [5] (setting [8]) it was 94% (active); in experiment [5] (at 50.0 µM), 85.2% (active); in experiment [6] (setting [7]) it was -2%; in experiment [6] (setting [8]) it was 96% (active); in experiment [6] (at 50.0 µM), 93% (active).
Turning to `ClCCN(Cc1ccccc1)CC1COc2ccccc2O1` (stereo unspecified), the growth inhibition is 10% in experiment [1] (setting [7]); 72% (active) in experiment [1] (setting [8]); 91.2% (active) in experiment [1] (at 50.0 µM); -1% in experiment [2] (setting [7]); 79% (active) in experiment [2] (setting [8]); 92.1% (active) in experiment [2] (at 50.0 µM). Besides, the growth inhibition in experiment [3] (setting [7]) was 7%; in experiment [3] (setting [8]), 95% (active); in experiment [3] (at 50.0 µM) it was 90.5% (active); in experiment [4] (setting [7]) it was -2%; in experiment [4] (setting [8]), 34%; in experiment [4] (at 50.0 µM), 82.7% (active). In addition, the growth inhibition in experiment [5] (setting [7]) was 11%; in experiment [5] (setting [8]) it was 90% (active); in experiment [5] (at 50.0 µM) it was 97.3% (active); in experiment [6] (setting [7]), 15%; in experiment [6] (setting [8]) it was 94% (active); in experiment [6] (at 50.0 µM), 97.3% (active).
